# From PubChem BioAssay (NCATS)
# Results filed as inconclusive are left out. A number with no mark means an inactive call. The source made the active and inactive calls. Calls follow the shape of the dose curve; as a rule, active = well fitted cell-killing curve with a large enough effect; inconclusive = small, poorly fitted or top-dose-only effect; inactive = flat fitted curve, though single readings scatter.
# Assay: Cell Viability - LYMP2-002 (AID 977);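 also: compound exposure lasted 24 h at 37 °C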;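 as to activity change, negative = cytotoxic: plate controls were DMSO only for no effect and 92 µM tetraoctylammonium bromide for full effect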
# Conditions: LYMP2-002 lymphoblastoid cell viability, qHTS; series mostly up to 92.2 µM; activity change, negative = cytotoxic: at the top concentration
# Method in brief: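 Cytotoxicity is scored as concentration-dependent loss of cellular ATP in a human lymphoblastoid line after 24 hr compound treatment at 37 C. AC50 is obtained by modelling concentration-response data with the Hill equation.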
# Potency is read from the fitted curve at half-maximal effect.
SMILES,"activity change, negative = cytotoxic",Potency
Nc1ccc2cc3ccccc3cc2c1,-8.52%,–
CN(C)c1ccc(C2(c3ccc(N(C)C)cc3)OC(=O)c3cc(N(C)C)ccc32)cc1,-9.02%,–
CO[C@H]1/C=C/O[C@@]2(C)Oc3c(C)c(O)c4c(O)c(c5c(c4c3C2=O)NC2(CCN(CC(C)C)CC2)N=5)=NC(=O)/C(C)=C\C=C\[C@H](C)[C@H](O)[C@@H](C)[C@@H](O)[C@@H](C)[C@H](OC(C)=O)[C@@H]1C,-39.2%,–
Cc1cc(O)c(C(C)(C)C)cc1Sc1cc(C(C)(C)C)c(O)cc1C,–,31.6 µM (active)
C=C(C)c1ccccc1,-2.37%,–
C=CC(=O)OCCOCCOC(=O)C=C,–,25.1 µM (active)
C/C=C1\C(=O)C[C@H]2[C@@H]3CCC4=CC(=O)CC[C@]4(C)[C@H]3CC[C@]12C,-23.8%,–
O=C1OC(O)C(C(Cl)Cl)=C1Cl (stereo unspecified),–,25.1 µM (active)
CNc1ccc(O)cc1,–,10 µM (active)
CC(=O)Nc1ccc(C(=O)CCl)cc1,–,7.94 µM (active)
CCC(C)Nc1ccc(NC(C)CC)cc1 (stereo unspecified),–,3.98 µM (active)
O=C=Nc1ccc(Cc2ccc(N=C=O)cc2)cc1,-20.3%,–
c1ccc2c(c1)ccc1cc3c(ccc4ccccc43)cc12,-12.7%,–
c1ccc2c(c1)-c1cccc3c1c-2cc1ccccc13,12.8%,–
O=[N+]([O-])c1cc([N+](=O)[O-])c2ccc(S(=O)(=O)O)cc2c1O,-2.89%,–
O=Cc1ccc(Cl)c(Cl)c1,2.28%,–
